# From PubChem BioAssay (NCI)
# Compounds without any hit were thinned out: in the full panel of roughly 83,000, 20% have a hit.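 The endpoint reported here, percent growth, reads 100 for growth as untreated, 0 for no net growth and -100 for all cells dead.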 Unmarked numbers belong to inactive results. Calls of active or inactive are those of the source. Rule for the calls: active = growth percent below 10; inactive = the rest.
# System: UACC-257 melanoma
# Assay: NCI-60 one-dose screen, 48 h (100 = growth as untreated, 0 = no growth, -100 = all killed)
# Conditions: 10 µM unless noted
row,Compound,growth
1,Cc1[nH]ccc2cc3nc4ccccc4c3cc12,39.9%
2,NS(=O)(=O)c1ccc(-n2ncc3c(N/N=C/c4ccccc4)ncnc32)cc1,62.4%
3,O=C(C(=O)c1cc(Br)ccc1O)c1cc(Br)ccc1O,43.1%
4,COc1ccc(-c2cnc(SCC(=O)Nc3ccc(-c4nc5ccccc5s4)cc3)n2-c2ccc(OC)cc2)cc1,116%
5,N#CSCC1CC(O)(c2ccccc2)C(c2ccccc2)C(c2ccc(Cl)cc2)O1 (stereo not given),-70.2% (active)
6,OCc1n(Cc2ccc3ccccc3c2)cc[n+]1Cc1ccc2ccccc2c1,18.3%
7,c1ccc(-c2nc(Nc3nccnn3)c3ccccc3n2)cc1,109%
8,CCOC(=O)/C=C1/SC(=Nc2ccc(C#N)cc2)N(Cc2ccco2)C1=O,54.9%
9,Cc1cnc2nc(-c3ccc(N(C)C)cc3)cn2c1,102%
10,COc1ccc2c(c1)c(CC(=O)[Se]C)c(C)n2C(=O)c1ccc(Cl)cc1,3.77% (active)
11,COc1cc(/C=C/C(=O)C(C(=O)/C=C/c2ccc(OC(=O)CCNc3nnc(C)s3)c(OC)c2)C(=O)CCNc2nnc(C)s2)ccc1OC(=O)CCNc1nnc(C)s1,46.5%
12,O=C1C2C(C(=O)N1CC[Se][Se]CCN1C(=O)C3C(C1=O)[C@H]1C=C[C@@H]3C1)[C@H]1C=C[C@@H]2C1 (stereo not given in full),-63.8% (active)
13,COc1ccc(OC)c(CCn2cncc2-c2c[nH]c3cc(Br)ccc23)c1,29.9%
14,CN(C)c1ncnc2c1ncn2C1CCCCO1 (stereo not given),106%
15,COc1ccc2c(c1)sc1nc(-c3ccc(Br)cc3)cn12,101%
16,O=C(Nc1ccccc1OC(=O)c1ccccc1)c1ccccc1,63.8%
17,Cc1csc(C#Cc2cncc(O)c2)n1,98.5%
18,COc1ccc2nc(NC(=O)CN3CCn4c(nnc4C(F)(F)F)C3)sc2c1,99.5%
19,CCOC(=O)C(Br)=P(c1ccccc1)(c1ccccc1)c1ccccc1,98.9%
20,C=CCN(/C=C/CN(CC=C)CC=C)CC=C,108%

row,Compound,growth
1,O=C1NC(=S)S/C1=C\c1cc(Br)ccc1O,105%
2,COc1ccc(C(=O)/C=C/c2cccc(Nc3ccnc4cc(Cl)ccc34)c2)cc1,37.8%
3,CCCCCCCCCCOC(C)=O,94%
4,O=C1C(=O)c2c(nc3ccc(Cl)cn23)-c2ccccc21,-93.3% (active)
5,CC(=O)OCC(=O)[C@@]1(O)CC[C@H]2[C@@H]3CCC4=CC(=O)CC[C@]4(C)[C@@]3(F)[C@@H](O)C[C@@]21C,94.6%
6,CCc1nn2c(-c3ccc(Cl)cc3C)c(-c3cc(OC)c(OC)c(OC)c3)nc2s1,103%
7,COc1cc(/C=C/C(=O)C(C(=O)/C=C/c2ccc(OC(=O)CCNC34CC5CC(CC(C5)C3)C4)c(OC)c2)C(=O)CCNC23CC4CC(CC(C4)C2)C3)ccc1OC(=O)CCNC12CC3CC(CC(C3)C1)C2 (stereo not given),48.1%
8,CN(C)c1ccc(-c2nc3ncc(Br)cc3o2)cc1,104%
9,CCCc1n(Cc2ccc3ccccc3c2)cc[n+]1Cc1ccc2ccccc2c1,-33.6% (active)
10,N#Cc1c(-c2ccccc2)cc(-c2ccccc2)n(CCC(=O)O)c1=O,55.5%
11,C=C1CCC2C3(C)COC(c4ccccc4)OC3CCC2(C)C1C/C=C1/C(=O)OCC1OC(C)=O (stereo not given),91.3%
12,O=C(CNC(=O)c1cccc2ccccc12)Nc1ccccc1Cc1ccccc1,25.4% [5 µM]
13,COC(=O)C1=CCC(n2cnc3c(N)ncnc32)O1 (stereo not given),105%
14,O=C(NC1CCCCC1)c1ccc(Nc2ncnc3c2cnn3-c2ccccc2)cc1,56.5%
15,COc1ccc(-c2cc(-c3cccnc3)nc3sc(C(=O)Nc4ccccc4)c(N)c23)cc1OC,107%
16,Clc1ccc(C2=NN(c3ccc(Cl)cc3)C(c3cccc(Nc4ccnc5cc(Cl)ccc45)c3)C2)cc1 (stereo not given),76.8%
17,CCCCN=C(N)c1ccc(OCCSCCOc2ccc(C(N)=NCCCC)cc2)cc1,39.9%
18,C/C(=C\CCc1ccoc1)CC/C=C(\C)CCCC1COC(=O)C1 (stereo not given),101%
19,Oc1c(Cl)cc(Oc2cc(Cl)c(O)c(CN3CCOCC3)c2)cc1CN1CCOCC1,86.4%
20,CCOC(=O)CCN(c1c(Cl)ssc1=O)C(C)C,95.5%

# System: M14 melanoma
# Assay: as above
# Conditions: 10 µM unless noted
row,Compound,growth
1,Cc1[nH]ccc2cc3nc4ccccc4c3cc12,38%
2,NS(=O)(=O)c1ccc(-n2ncc3c(N/N=C/c4ccccc4)ncnc32)cc1,116%
3,O=C(C(=O)c1cc(Br)ccc1O)c1cc(Br)ccc1O,66.9%
4,COc1ccc(-c2cnc(SCC(=O)Nc3ccc(-c4nc5ccccc5s4)cc3)n2-c2ccc(OC)cc2)cc1,112%
5,N#CSCC1CC(O)(c2ccccc2)C(c2ccccc2)C(c2ccc(Cl)cc2)O1 (stereo not given),-77.8% (active)
6,OCc1n(Cc2ccc3ccccc3c2)cc[n+]1Cc1ccc2ccccc2c1,41.7%
7,c1ccc(-c2nc(Nc3nccnn3)c3ccccc3n2)cc1,99.3%
8,CCOC(=O)/C=C1/SC(=Nc2ccc(C#N)cc2)N(Cc2ccco2)C1=O,25.8%
9,Cc1cnc2nc(-c3ccc(N(C)C)cc3)cn2c1,100%
10,COc1ccc2c(c1)c(CC(=O)[Se]C)c(C)n2C(=O)c1ccc(Cl)cc1,-13.9% (active)
11,COc1cc(/C=C/C(=O)C(C(=O)/C=C/c2ccc(OC(=O)CCNc3nnc(C)s3)c(OC)c2)C(=O)CCNc2nnc(C)s2)ccc1OC(=O)CCNc1nnc(C)s1,-2.91% (active)
12,O=C1C2C(C(=O)N1CC[Se][Se]CCN1C(=O)C3C(C1=O)[C@H]1C=C[C@@H]3C1)[C@H]1C=C[C@@H]2C1 (stereo not given in full),-20% (active)
13,COc1ccc(OC)c(CCn2cncc2-c2c[nH]c3cc(Br)ccc23)c1,26.4%
14,CN(C)c1ncnc2c1ncn2C1CCCCO1 (stereo not given),105%
15,COc1ccc2c(c1)sc1nc(-c3ccc(Br)cc3)cn12,103%
16,O=C(Nc1ccccc1OC(=O)c1ccccc1)c1ccccc1,102%
17,Cc1csc(C#Cc2cncc(O)c2)n1,111%
18,COc1ccc2nc(NC(=O)CN3CCn4c(nnc4C(F)(F)F)C3)sc2c1,85.1%
19,CCOC(=O)C(Br)=P(c1ccccc1)(c1ccccc1)c1ccccc1,111%
20,C=CCN(/C=C/CN(CC=C)CC=C)CC=C,103%

row,Compound,growth
1,O=C1NC(=S)S/C1=C\c1cc(Br)ccc1O,88.5%
2,COc1ccc(C(=O)/C=C/c2cccc(Nc3ccnc4cc(Cl)ccc34)c2)cc1,23.2%
3,CCCCCCCCCCOC(C)=O,106%
4,O=C1C(=O)c2c(nc3ccc(Cl)cn23)-c2ccccc21,-98.7% (active)
5,CC(=O)OCC(=O)[C@@]1(O)CC[C@H]2[C@@H]3CCC4=CC(=O)CC[C@]4(C)[C@@]3(F)[C@@H](O)C[C@@]21C,85.7%
6,CCc1nn2c(-c3ccc(Cl)cc3C)c(-c3cc(OC)c(OC)c(OC)c3)nc2s1,76.7%
7,COc1cc(/C=C/C(=O)C(C(=O)/C=C/c2ccc(OC(=O)CCNC34CC5CC(CC(C5)C3)C4)c(OC)c2)C(=O)CCNC23CC4CC(CC(C4)C2)C3)ccc1OC(=O)CCNC12CC3CC(CC(C3)C1)C2 (stereo not given),-1.22% (active)
8,CN(C)c1ccc(-c2nc3ncc(Br)cc3o2)cc1,97.6%
9,CCCc1n(Cc2ccc3ccccc3c2)cc[n+]1Cc1ccc2ccccc2c1,-28.4% (active)
10,N#Cc1c(-c2ccccc2)cc(-c2ccccc2)n(CCC(=O)O)c1=O,25.5%
11,C=C1CCC2C3(C)COC(c4ccccc4)OC3CCC2(C)C1C/C=C1/C(=O)OCC1OC(C)=O (stereo not given),89.4%
12,O=C(CNC(=O)c1cccc2ccccc12)Nc1ccccc1Cc1ccccc1,10.6% [5 µM]
13,COC(=O)C1=CCC(n2cnc3c(N)ncnc32)O1 (stereo not given),105%
14,O=C(NC1CCCCC1)c1ccc(Nc2ncnc3c2cnn3-c2ccccc2)cc1,69.1%
15,COc1ccc(-c2cc(-c3cccnc3)nc3sc(C(=O)Nc4ccccc4)c(N)c23)cc1OC,66.3%
16,Clc1ccc(C2=NN(c3ccc(Cl)cc3)C(c3cccc(Nc4ccnc5cc(Cl)ccc45)c3)C2)cc1 (stereo not given),84.8%
17,CCCCN=C(N)c1ccc(OCCSCCOc2ccc(C(N)=NCCCC)cc2)cc1,81.6%
18,C/C(=C\CCc1ccoc1)CC/C=C(\C)CCCC1COC(=O)C1 (stereo not given),104%
19,Oc1c(Cl)cc(Oc2cc(Cl)c(O)c(CN3CCOCC3)c2)cc1CN1CCOCC1,105%
20,CCOC(=O)CCN(c1c(Cl)ssc1=O)C(C)C,84.7%
